Laboratory results: ChEMBL document CHEMBL3988442, “University of Dundee, Small-Polar-MMV Screening Library” (2021)
For some assays here: Potency and affinity values are given separately.

Assays:
Set-up in all cases: scale not given: direction of the effect not stated beside the values
[1] = target: Protein translocase subunit SecA (Escherichia coli (strain K12)) (UniProt P10408); assay: Assay to Identify E. coli SecA ATPase Inhibitors; assay type: functional; conditions: 30 µM
[2] = target: T1, Ubiquitin-activating enzyme e1, putative (Leishmania donovani (strain BPK282A1)) (UniProt E9BSI1); assay: Leishmania donovani Ubiquitin Activating Enzyme (LdE1); assay type: functional; conditions: 30 µM
T1 sequence (whole entry): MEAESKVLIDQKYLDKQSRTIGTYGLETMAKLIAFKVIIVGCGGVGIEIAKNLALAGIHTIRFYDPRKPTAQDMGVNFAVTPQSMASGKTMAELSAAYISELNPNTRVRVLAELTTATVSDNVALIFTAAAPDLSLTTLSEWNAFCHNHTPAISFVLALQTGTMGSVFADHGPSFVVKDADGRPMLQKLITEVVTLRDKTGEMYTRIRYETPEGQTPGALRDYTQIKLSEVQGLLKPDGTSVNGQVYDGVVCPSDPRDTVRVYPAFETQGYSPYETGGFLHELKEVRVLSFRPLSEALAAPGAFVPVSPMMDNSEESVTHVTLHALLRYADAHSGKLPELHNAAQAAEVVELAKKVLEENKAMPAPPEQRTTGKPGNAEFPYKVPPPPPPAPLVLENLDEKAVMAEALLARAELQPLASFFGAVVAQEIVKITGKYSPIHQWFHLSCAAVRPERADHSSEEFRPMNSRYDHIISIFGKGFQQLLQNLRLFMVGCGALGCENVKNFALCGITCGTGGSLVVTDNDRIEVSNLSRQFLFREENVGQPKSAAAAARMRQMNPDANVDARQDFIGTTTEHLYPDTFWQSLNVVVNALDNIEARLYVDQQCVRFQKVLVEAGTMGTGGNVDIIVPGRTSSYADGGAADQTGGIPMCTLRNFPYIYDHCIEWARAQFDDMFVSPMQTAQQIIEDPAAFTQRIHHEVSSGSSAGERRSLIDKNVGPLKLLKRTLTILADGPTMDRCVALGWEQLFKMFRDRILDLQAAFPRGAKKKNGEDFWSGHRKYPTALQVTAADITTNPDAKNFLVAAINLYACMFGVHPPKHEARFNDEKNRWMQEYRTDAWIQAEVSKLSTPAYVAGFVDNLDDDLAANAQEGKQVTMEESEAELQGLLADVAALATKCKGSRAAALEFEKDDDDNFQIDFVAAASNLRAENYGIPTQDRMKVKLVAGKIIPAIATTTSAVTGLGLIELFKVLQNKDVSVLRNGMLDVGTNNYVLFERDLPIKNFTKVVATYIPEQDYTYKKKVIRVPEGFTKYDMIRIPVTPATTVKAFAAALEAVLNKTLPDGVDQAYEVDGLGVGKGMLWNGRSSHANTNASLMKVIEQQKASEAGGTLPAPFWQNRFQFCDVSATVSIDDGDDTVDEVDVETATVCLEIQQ

[3] = target: AMP-activated protein kinase, AMPK (Homo sapiens) (UniProt P54646+O43741+P54619+Q9UGJ0+Q9Y478+Q13131+Q9UGI9); assay: AMP-dependent Kinase enzyme assay. An in vitro enzyme assay that detects ADP turnover that is directly proportional to AMPK activity. This uses naive AMPK that is activated during the assay with MK-8722; assay type: functional; conditions: 30 µM
[4] = target: Sialic acid-binding Ig-like lectin 9 (Homo sapiens) (UniProt Q9Y336); assay: Hs-Siglec9 ALPHAscreen SOP 20170721; conditions: 10 µM
[5] = system: Trypanosoma cruzi; assay: Trypanosoma cruzi phosphomannomutase and mannose-1-phosphate guanylyltransferase assay; assay type: functional; conditions: 10 µM
[6] = target: T2, Arginase-2, mitochondrial (Homo sapiens) (UniProt P78540); assay: in vitro enzyme assay to detect the production of urea directly proportional to the activity of Arginase II; assay type: functional; conditions: 33.3 µM; note: in the data most compounds retested in dose-response had high values
T2 sequence (whole entry): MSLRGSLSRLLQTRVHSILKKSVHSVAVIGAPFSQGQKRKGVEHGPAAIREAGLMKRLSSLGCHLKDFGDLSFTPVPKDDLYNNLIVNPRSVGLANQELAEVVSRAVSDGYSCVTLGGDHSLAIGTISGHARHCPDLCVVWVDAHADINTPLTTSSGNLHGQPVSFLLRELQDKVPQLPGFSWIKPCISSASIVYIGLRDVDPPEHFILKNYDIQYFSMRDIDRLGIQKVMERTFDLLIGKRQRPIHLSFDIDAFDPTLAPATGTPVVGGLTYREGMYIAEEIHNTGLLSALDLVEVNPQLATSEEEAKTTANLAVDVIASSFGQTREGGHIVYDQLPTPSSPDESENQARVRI

[7] = target: T3, Proteasome subunit beta (Trypanosoma cruzi) (UniProt O96673); assay: Trypanosoma cruzi proteasome chymotrypsin-like activity (TcProtChymo) assay.; note: in the data most compounds retested in dose-response had high values; assay type: functional; conditions: 9.37 µM
T3 sequence (whole entry): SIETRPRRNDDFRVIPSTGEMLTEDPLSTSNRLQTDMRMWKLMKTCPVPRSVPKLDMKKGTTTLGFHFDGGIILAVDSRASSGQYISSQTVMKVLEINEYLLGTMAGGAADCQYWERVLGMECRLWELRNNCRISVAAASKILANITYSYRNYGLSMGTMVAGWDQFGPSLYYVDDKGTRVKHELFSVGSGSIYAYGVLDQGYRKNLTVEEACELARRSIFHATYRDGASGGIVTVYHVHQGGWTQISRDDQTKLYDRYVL

[8] = organism: Homo sapiens; assay: To identify inhibition of the IFN signalling (Jak-Stat) pathway via expression of an eGFP reporter gene under the control of an IFN-stimulated response element (ISRE) containing MxA promoter.; assay type: functional; conditions: 30 µM
[9] = target: T4, Tyrosyl-tRNA synthetase, putative (Trypanosoma cruzi (strain CL Brener)) (UniProt Q4DSP6); assay: Trypanosoma cruzi tyrosyl tRNA synthetase (TcYRS) _High Tyrosine SOP; assay type: functional; conditions: 30 µM; note: in the data most compounds retested in dose-response had high values
T4 sequence (whole entry): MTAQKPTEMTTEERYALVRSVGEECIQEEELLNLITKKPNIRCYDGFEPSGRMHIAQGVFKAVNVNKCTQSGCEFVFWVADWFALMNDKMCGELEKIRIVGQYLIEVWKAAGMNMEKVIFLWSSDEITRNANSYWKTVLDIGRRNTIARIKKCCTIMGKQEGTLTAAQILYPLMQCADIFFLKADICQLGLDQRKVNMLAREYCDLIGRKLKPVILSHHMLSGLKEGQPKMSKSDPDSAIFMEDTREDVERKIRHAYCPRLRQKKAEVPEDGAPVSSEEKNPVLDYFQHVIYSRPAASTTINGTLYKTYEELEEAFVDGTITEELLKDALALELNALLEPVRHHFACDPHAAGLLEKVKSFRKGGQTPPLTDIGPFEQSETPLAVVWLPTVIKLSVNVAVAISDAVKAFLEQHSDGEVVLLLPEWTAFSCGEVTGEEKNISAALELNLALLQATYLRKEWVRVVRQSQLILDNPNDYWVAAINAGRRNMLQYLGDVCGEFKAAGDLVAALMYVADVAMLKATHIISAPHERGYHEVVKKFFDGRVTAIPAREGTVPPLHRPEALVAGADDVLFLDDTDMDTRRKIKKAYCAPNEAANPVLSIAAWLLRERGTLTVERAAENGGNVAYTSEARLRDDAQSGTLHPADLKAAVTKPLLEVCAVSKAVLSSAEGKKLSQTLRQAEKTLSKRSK

[10] = target: T4, Tyrosyl-tRNA synthetase, putative (Trypanosoma cruzi (strain CL Brener)); assay: Trypanosoma cruzi tyrosyl tRNA synthetase (TcYRS) SOP; assay type: functional; conditions: 30 µM
[11] = target: Chromo domain-containing protein 1 (Saccharomyces cerevisiae (strain ATCC 204508 / S288c) (Baker's yeast)) (UniProt P32657); assay: ScCHD-1 Enzyme Inhibition Assay; assay type: functional; conditions: 30 µM; note: in the data most compounds retested in dose-response had high values
Chain of Chromo domain-containing protein 1 (Saccharomyces cerevisiae (strain ATCC 204508 / S288c) (Baker's yeast)) (P32657 whole entry, the tested form may be a part): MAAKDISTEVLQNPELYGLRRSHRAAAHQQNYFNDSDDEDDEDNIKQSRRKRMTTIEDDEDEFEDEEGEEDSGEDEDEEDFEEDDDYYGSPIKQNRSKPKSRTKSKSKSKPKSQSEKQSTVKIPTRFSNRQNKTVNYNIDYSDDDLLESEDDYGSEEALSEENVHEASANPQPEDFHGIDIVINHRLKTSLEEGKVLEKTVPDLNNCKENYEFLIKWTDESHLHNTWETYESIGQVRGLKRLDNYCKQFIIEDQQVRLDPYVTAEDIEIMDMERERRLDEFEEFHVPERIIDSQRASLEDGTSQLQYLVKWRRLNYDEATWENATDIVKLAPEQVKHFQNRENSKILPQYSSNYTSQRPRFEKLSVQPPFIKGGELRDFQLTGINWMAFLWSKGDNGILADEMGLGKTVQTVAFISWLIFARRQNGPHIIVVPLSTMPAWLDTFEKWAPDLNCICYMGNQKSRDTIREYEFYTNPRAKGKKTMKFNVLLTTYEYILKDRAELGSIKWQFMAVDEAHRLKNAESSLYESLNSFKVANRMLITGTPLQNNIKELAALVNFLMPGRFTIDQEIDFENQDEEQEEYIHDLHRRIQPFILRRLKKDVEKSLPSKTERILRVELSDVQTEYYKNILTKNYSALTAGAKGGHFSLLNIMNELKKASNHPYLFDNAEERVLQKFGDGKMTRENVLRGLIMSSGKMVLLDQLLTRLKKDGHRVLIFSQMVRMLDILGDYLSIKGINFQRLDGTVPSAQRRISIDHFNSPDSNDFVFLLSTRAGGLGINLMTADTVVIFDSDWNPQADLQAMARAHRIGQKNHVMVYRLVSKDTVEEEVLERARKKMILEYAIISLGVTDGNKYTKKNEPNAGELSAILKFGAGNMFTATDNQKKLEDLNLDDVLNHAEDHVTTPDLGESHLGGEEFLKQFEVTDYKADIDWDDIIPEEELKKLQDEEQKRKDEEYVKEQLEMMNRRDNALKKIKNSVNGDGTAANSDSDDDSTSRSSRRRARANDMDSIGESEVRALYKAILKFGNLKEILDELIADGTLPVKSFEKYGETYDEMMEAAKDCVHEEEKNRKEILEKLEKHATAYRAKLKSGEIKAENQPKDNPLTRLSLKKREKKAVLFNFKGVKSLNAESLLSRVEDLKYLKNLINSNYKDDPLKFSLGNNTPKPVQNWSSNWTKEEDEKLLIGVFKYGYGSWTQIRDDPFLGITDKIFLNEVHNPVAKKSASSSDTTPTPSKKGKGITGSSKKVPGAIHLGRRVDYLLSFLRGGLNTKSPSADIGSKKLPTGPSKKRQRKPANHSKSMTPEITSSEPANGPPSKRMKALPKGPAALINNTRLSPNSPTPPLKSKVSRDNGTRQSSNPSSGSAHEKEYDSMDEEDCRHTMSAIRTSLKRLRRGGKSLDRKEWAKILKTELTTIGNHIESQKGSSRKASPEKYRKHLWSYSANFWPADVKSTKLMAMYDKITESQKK

Chain of Protein translocase subunit SecA (Escherichia coli (strain K12)) (P10408 whole entry): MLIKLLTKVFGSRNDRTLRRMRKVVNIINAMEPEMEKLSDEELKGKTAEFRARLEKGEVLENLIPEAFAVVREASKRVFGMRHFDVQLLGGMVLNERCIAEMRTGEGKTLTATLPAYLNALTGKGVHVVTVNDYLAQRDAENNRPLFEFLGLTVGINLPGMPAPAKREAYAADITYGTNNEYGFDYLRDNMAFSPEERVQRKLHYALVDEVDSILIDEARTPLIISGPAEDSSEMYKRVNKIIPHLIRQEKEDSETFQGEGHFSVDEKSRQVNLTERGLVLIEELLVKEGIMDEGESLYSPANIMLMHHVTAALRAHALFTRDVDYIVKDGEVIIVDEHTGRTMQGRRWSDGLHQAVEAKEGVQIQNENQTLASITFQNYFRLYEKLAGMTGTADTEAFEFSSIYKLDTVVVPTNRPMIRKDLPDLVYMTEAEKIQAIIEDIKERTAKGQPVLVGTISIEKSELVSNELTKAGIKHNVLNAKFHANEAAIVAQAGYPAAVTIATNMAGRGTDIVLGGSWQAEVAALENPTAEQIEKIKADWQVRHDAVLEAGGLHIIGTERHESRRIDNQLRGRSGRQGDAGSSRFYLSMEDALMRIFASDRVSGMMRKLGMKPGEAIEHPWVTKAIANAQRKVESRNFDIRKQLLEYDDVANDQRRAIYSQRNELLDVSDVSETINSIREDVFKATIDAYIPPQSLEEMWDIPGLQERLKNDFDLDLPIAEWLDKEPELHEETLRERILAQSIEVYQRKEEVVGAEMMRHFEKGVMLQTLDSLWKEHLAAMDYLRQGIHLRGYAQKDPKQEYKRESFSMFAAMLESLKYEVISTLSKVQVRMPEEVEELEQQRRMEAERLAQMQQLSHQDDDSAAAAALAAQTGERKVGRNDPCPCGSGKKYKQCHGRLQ
Chain of Sialic acid-binding Ig-like lectin 9 (Homo sapiens) (Q9Y336 whole entry): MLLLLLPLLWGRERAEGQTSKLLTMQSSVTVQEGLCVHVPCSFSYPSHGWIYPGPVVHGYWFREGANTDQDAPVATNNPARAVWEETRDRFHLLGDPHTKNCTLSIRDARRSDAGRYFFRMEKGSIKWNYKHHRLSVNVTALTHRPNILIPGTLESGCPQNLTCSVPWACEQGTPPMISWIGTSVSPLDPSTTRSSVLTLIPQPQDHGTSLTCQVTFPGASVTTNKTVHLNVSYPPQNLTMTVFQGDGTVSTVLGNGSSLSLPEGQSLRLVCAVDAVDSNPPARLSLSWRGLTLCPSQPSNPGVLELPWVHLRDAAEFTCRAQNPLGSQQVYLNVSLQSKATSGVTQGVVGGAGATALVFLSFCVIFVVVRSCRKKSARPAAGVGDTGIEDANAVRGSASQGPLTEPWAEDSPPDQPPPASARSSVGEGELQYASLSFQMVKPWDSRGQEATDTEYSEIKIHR

Structure (SMILES)	Percent Effect [1]	Percent Effect [2]	Percent Effect [3]	Percent Effect [4]	Percent Effect [5]	Percent Effect [6]	Percent Effect [7]	Percent Effect [8]	Percent Effect [9]	Percent Effect [10]	Percent Effect [11]
CN(C)c1cncc(C2CCN(CCO)CC2)n1	-3.32%	12.2%	5.42%	-1.62%	-2.96%	-3.94%	8.74%	8.75%	7.53%	16.9%	-15.7%
O=C(NCCn1ccc(-c2ccccn2)n1)C1CC1	-1.6%	0%	8.98%	2.65%	-3.85%	5.81%	2.79%	7.05%	3.17%	3.85%	-0.508%
O=C(c1cnc(C2CC2)s1)N1CCCCC1Cn1cccn1 (stereo unspecified)	-2.96%	1.27%	4.54%	-0.611%	-1.13%	-3.23%	12.9%	-2.91%	2.08%	7.59%	-0.92%
Cc1nc(C2CCCN2CC(=O)NCCOc2ccccc2)no1 (stereo unspecified)	-3.91%	5.26%	-1.52%	4.39%	3.38%	-0.383%	12.7%	-2.83%	0.49%	7.32%	-12.7%
O=C(CN1CCOC(Cn2cccn2)C1)Nc1nccs1 (stereo unspecified)	-3.64%	21.6%	-3.52%	14.3%	6.22%	-1.29%	8.8%	7.16%	5.94%	25.6%	-6.75%
Cc1cnn(CCC(=O)N2CCOC(c3nc(C(C)(C)C)n[nH]3)C2)c1 (stereo unspecified)	-3.54%	-6.94%	7.25%	3.02%	-3.6%	-0.883%	5.26%	20.6%	-1.05%	-10.3%	-1.3%
CC(C)c1nc(CC(=O)Nc2nc(CN3CCCCCC3)cs2)cs1	-2.6%	-15.6%	-8.27%	-10.6%	13.8%	-4.84%	4.61%	1.12%	10.5%	23.5%	-15.2%
CC(=O)N1CCN(c2cc(-c3ccccc3)nc3c(C)c(C)nn23)CC1	-6.15%	-11%	-6.13%	6.66%	4.96%	2.4%	16.2%	4.69%	7.29%	8.64%	-7.72%
CC(=O)N1CCN(Cc2nnc(C(C)(C)C)o2)CC1	0.446%	5.41%	-5.16%	-0.469%	-0.772%	2.86%	14.3%	7.35%	1.59%	9.76%	-3.99%
COc1ccc(OCCCN2CCOC(Cn3cccn3)C2)cc1 (stereo unspecified)	-8.28%	3.8%	9.54%	3.31%	-1.74%	1.94%	2.74%	28.6%	1.04%	2.53%	-3.35%
NC(=O)C1CN(C(=O)Nc2ccccc2SC(F)(F)F)CCO1 (stereo unspecified)	-2.59%	10.8%	-2.48%	12.1%	7.15%	-1.29%	4.31%	9.57%	5.94%	18.3%	-7.87%
Cc1nc(NCCc2ccc(Cl)cc2)cc(C(=O)N2CCOCC2)n1	0.862%	5.2%	-3.84%	11.5%	3.64%	-44.1%	9.98%	23.7%	7.53%	16.1%	-2.1%
O=C(NCCO)Nc1cccc(Cl)c1SC(F)F	-7.96%	-1.39%	0.408%	20.6%	-3.01%	0.883%	13.9%	28.9%	-5.26%	-15.4%	-1.91%
COc1cc2cc(C(=O)O)n(C)c2c(OC)c1OC	2.1%	-9.33%	13.7%	8.78%	-4.71%	-5.46%	13.9%	1.84%	-3.17%	-5.13%	-10%
COc1ccc(C(=O)N2CCCCC2Cn2cccn2)c(F)c1 (stereo unspecified)	-1.68%	15.6%	2.24%	6.84%	1.5%	-1.42%	13.7%	-14.3%	6.8%	14.6%	-9.15%
O=S(=O)(N(Cc1ccccn1)C1CC1)N1CCCC1c1ccco1 (stereo unspecified)	-4.42%	16.2%	0.691%	9.84%	5.66%	-2.77%	0.359%	5.33%	3.96%	18.3%	-5.26%
